The whole screen tested about 69,000 compounds, of which about 8,600 (12%) showed an effect of 50% or more. For the sample, strong results were picked, then their nearest neighbours and some compounds at random.
system: Plasmodium berghei; assay: Screen against P. berghei liver stage (PbLuc), transformed with Luciferase, at 10uM; format: functional, HepG2; settings: tested at 10 uM

SMILES | INHIBITION
CC(C)(C)c1nc(CN(CCO)Cc2cc(Br)ccc2F)no1 | -38.2%
Cc1ccc(CN2Cc3nccn3CC(Cn3cncn3)C2)s1 (centres undefined) | -9.02%
CC(=O)NCCc1ccc(S(=O)(=O)Nc2cc(F)ccc2C)s1 | -12.2%
O=S(=O)(c1ccccc1)N1CCC2(CCCN2Cc2ccccc2Cl)C1 (centres undefined) | 60.2%
CC(O)CCn1ccc2[nH]c(=O)c(C#N)cc2c1=O (centres undefined) | -1.09%
Cc1ccoc1C(=O)N1C[C@@H]2COC[C@]2(COCc2cccnc2)C1 | -34.7%
COCCCN1C(=O)CC[C@H]2CN(c3nc4ccccc4s3)CC[C@H]21 | 41.2%
CCOCCNC(=O)CCC1CCCO1 (centres undefined) | 42.1%
COC(=O)c1oc(CNC(C)(C)CO)cc1C | -3.35%
COC(=O)c1ccc(NC(=O)CCc2ccco2)cc1 | -13.6%
CC(C)C(=O)N1Cc2ccccc2CC2(CCCN2C)C1 (centres undefined) | 37.5%
CN(C)c1cc(C2CCCN(S(=O)(=O)C3CCCC3)C2)ccn1 (centres undefined) | 54.4%
c1ccc(-n2cc(CN3CCCC3Cn3cncn3)nn2)cc1 (centres undefined) | 50.3%
O=C1NC2(CCCCC2)c2nnnn2-c2ccc(Br)cc21 | 42.4%
COc1ccc(C)cc1C(=O)N1CCCC(n2cncn2)C1 (centres undefined) | -16%
c1cncc(CN2CCn3cc(Cn4cccn4)nc3C2)c1 | 31.7%
COC(=O)Nc1ccc(CNc2cncc(-n3cccn3)n2)cc1 | 3.73%
O=C(c1cnc(NCc2cccnc2)c(Cl)c1)N1CCCCC1 | 56.3%
OCC1(O)CCN(Cc2noc(-c3ccccc3)n2)CC1 | 20.3%
CNC(=O)NC(=O)CCSCc1cc(F)cc2cccnc12 | 11.5%
CNc1ncc(CN(C)Cc2cc(O)c3cc(C)cc(C)c3n2)cn1 | 35.5%
O[C@@]1(Cn2cnc(Cl)c2Cl)CCCN2CCCC[C@@H]21 | 40.3%

SMILES | INHIBITION
COc1cccn(CC(=O)N2CCCC3(CCCCC3)C2)c1=O | -17.7%
O=c1cc(CN2CCCC2)nc2n1CCCN(Cc1ccoc1)C2 | -19.5%
Cc1cc(C)c(CNC(=O)NCC(O)c2ccc(Cl)cc2)c(=O)[nH]1 (centres undefined) | 29.2%
COCCN1CCC(NC(=O)Nc2cccc(F)c2)C1 (centres undefined) | 28.9%
O=C(c1cnccn1)N1C[C@@H](c2ccccc2)[C@@]2(CCNC2=O)C1 | 74.8%
CN(C)CC1(O)CCN(C(=O)Cc2ccc(Cl)c(Cl)c2)C1 (centres undefined) | 39.1%
COCC1c2nnn(C)c2CCN1C(=O)CCc1cccc(OC)c1 (centres undefined) | 52.1%
CC(NS(C)(=O)=O)C(=O)N(C)Cc1csc(-c2cccs2)n1 (centres undefined) | -102%
CCC(=O)N1CCC2(CC1)C(=O)N(C)CCN2Cc1csc(C)n1 | 13.6%
COc1ccc(-c2nc(CNC3CCc4nc(C)nn4C3)no2)cc1 (centres undefined) | 56.6%
COC(=O)c1ccc(OCCn2cnc(C#N)n2)cc1 | 7.18%
Cc1cc(C(=O)N2CCC3(CCNCC3)CC2)c2cccc(C)c2n1 | 18.4%
O=C(N1CCOCC1)[C@@]12CCO[C@@H]1CCN(C1CCCCC1)C2 | 0.542%
Cc1ccncc1C(=O)N1C[C@@H]2CN(c3ncccn3)C[C@]2(C(=O)O)C1 | 7.65%
CCOCc1cncc2c1CCN(C(=O)c1cscn1)C2 | 62%
Cc1nc(S(=O)(=O)N2CCSC3(CCCCC3)C2)cn1C | -12.1%
Cc1cc(CN2CC[C@H]3[C@H]2CCN3CC(=O)N(C)C)oc1C | 38.3%
COc1ccnc(NC(=O)CSCc2cccnc2)c1 | 36.9%
CNC(=O)CN1CCOCC2(C1)CN(Cc1csnn1)CCO2 (centres undefined) | 67.5%
CCCN1C[C@H](NC(=O)c2cccs2)[C@@H](c2ccc(OC)cc2)C1 | 31.6%
CCn1cc(C(=O)NCCc2nc(-c3ccc(C)cc3)n[nH]2)c(C)n1 | 12.8%
Cc1cccc(OCCC(=O)N(C)CCNS(C)(=O)=O)c1C | 7.11%

SMILES | INHIBITION
CN1CC(Oc2ccc(Cl)cc2)=NC(SCC(=O)c2ccccc2)=N1 | 12.9%
N#CCCn1cnc2c(F)cc(Br)cc2c1=O | 53.9%
COc1ccccc1CC(=O)N1CCCC(c2cc(C)[nH]n2)C1 (centres undefined) | -24.2%
O=C(NCc1nnc2n1CCC2)c1cn(-c2ccccc2)nn1 | 13.6%
O=C(NCCN1CCOCC1)c1ccn(-c2ccccc2F)n1 | -8.91%
O=C(NCC1CCCN(Cc2cccc3nonc23)C1)c1ccc[nH]1 (centres undefined) | 70.3%
CCN1CCC2(CN(C(C)=O)CC23CCN(CC2CC2)CC3)C1=O (centres undefined) | -23.3%
Cc1ccc(C(=O)N2CC[C@@H]3[C@H]2CCC(=O)N3CCN(C)C)cn1 | 79.2%
CC(C)OCCSc1nnnn1C1CCOCC1 | 26.9%
Fc1cccc(CN2C[C@@H]3CN(c4ncccn4)C[C@@H]3C2)c1 | 28.5%
COCc1noc(CCNc2ncnc3c2CCNCC3)n1 | -58%
N#Cc1cccc(C(=O)N2CCN(c3ncccn3)CC2)c1 | 62.1%
O=C1CCC2(CCCO2)CCN1Cc1noc(C2CCCC2)n1 (centres undefined) | 26.7%
CC(C)COC[C@H]1CC[C@H]2[C@H](CCN2C(=O)c2ccncc2F)O1 | 53%
Cc1oc(C)c(C(=O)NCc2ccccc2CN(C)C)c1C | 25.55%
CC(C)SCc1cccc(NC(=O)NC(C)c2nc[nH]n2)c1 (centres undefined) | 5.33%
Cc1cnn(CC2CN(c3cnc4ccccc4n3)CCO2)c1 (centres undefined) | 16.2%
CN(C)S(=O)(=O)c1ccc(-c2nc(C#N)c(NC(C)(C)C)o2)o1 | 16%
COc1ccccc1OC1CCN(Cc2cccnc2)CC1 | 5.91%
CN(Cc1cnn(C)c1)C(=O)c1ccnc(OC2CCC2)c1 | 46.4%
O=S(=O)(CC1CCCN1S(=O)(=O)c1cccnc1)c1ccccc1 (centres undefined) | 13.2%
CN(CCc1cccs1)C(=O)Nc1cccc(S(C)(=O)=O)c1 | -93.6%

SMILES | INHIBITION
COCCn1c2c(ccc1=O)CC(NC(=O)c1cscn1)CC2 (centres undefined) | 70.2%
Cc1c[nH]c(C2CCCN2C(=O)CCc2c(C)n[nH]c2C)n1 (centres undefined) | -0.13%
CC(C)C(C(=O)N1CCN(Cc2ccccn2)CC1)n1cncn1 (centres undefined) | -24.5%
CC(=O)N1CCOC2(CCCN(Cc3ccc(Cl)c(C(F)(F)F)c3)C2)C1 (centres undefined) | 30.3%
Cc1nnc2n1CCN(C(=O)c1cc(Cl)c(Br)[nH]1)C2 | -33.32%
CSCc1cccc(S(=O)(=O)NCc2cnn(C)c2C)c1 | 78.3%
CCC1CCCN(C(=O)NCc2cccnc2-n2cccn2)C1 (centres undefined) | 33.8%
CN(C)C[C@H]1OC[C@@H]2CCN(C(=O)NCc3cccc(F)c3)C[C@@H]21 | 61.9%
CS(=O)(=O)N1CC[C@@H]2[C@@H](CCC(=O)N2CCC2=CCCCC2)C1 | 19.4%
Cc1cccc(CS(=O)(=O)c2nnc([C@@H](N)Cc3ccccc3)o2)c1 | 23.1%
O=C(c1ccncc1)N1CCCn2nnc(COCCO)c2C1 | 29.8%
Cc1nnc(NCCn2nc(C)c(Cl)c2C)o1 | 26.8%
O=C(c1ccn(-c2ccccc2Cl)n1)N1CCCSCC1 | -15.3%
CN(C)c1ncc2c(n1)C1(CCN(CC3CC3)C1)COC2 (centres undefined) | 46.8%
CCN(CC)C(=O)C1CCC2(CCNCC2)CO1 (centres undefined) | 2.79%
COc1ccc(C(CNC(=O)c2c(C)noc2C)N(C)C)cc1 (centres undefined) | 50.75%
CCN(C)C1COC2(CCN(C(=O)c3cccc(Cl)c3)CC2)C1 (centres undefined) | 0.112%
COC(=O)c1cccc(C(=O)NCc2ccc(C)o2)n1 | 39.1%
Cc1ccnc(N2CCCC(c3nccn3C(C)C)C2)n1 (centres undefined) | 15.8%
Cc1nc(C2CCCN2C(=O)CC2CCCC2)ncc1C(N)=O (centres undefined) | 17.1%
Cc1cc(C)n(-c2ccc(C(C)NS(N)(=O)=O)cc2)n1 (centres undefined) | 37.1%
Cn1ccnc1CN1CCN(CCOc2ccccc2C#N)CC1 | 44.8%

SMILES | INHIBITION
Cc1cc(C(=O)N2CC[C@@H]3CN(c4ncccn4)CCO[C@@H]3C2)c(C)o1 | 33.5%
CNc1cc2c(nn1)CCN(C(=O)c1ccccc1-n1cccn1)C2 | 36.8%
CS(=O)(=O)Cc1nc(CN2CCC(C(F)(F)F)CC2)cs1 | 52.2%
c1cc(CNCC2OCCc3cn(CC4CC4)nc32)cs1 (centres undefined) | 20.9%
CC(NCc1cn(CCC(N)=O)c2ccccc12)c1nncn1C (centres undefined) | 32.7%
c1cncc(N2CCC3(CCCN(c4ccncc4)C3)CC2)c1 | -29%
CN(C)CCN1C(=O)CCC12CCCN(C(=O)c1cccnc1)CC2 (centres undefined) | -38.1%
O=C(c1ccco1)N1CC[C@@H](N2CCOCC2)[C@@H]1Cc1ccncc1 | 24.1%
CCN(CC)C(=O)CN1CCC2(C=Cc3cc(Cl)c(C)cc3O2)CC1 | 78.9%
CS(=O)(=O)N1C[C@H]2CC[C@@H](C1)N(C/C=C/c1ccc(F)cc1)C2 | 31.7%
COC(=O)c1ccc(C2SC(C)=Nc3c2c(=O)[nH]n3C2CCCC2)cc1 (centres undefined) | 76.3%
CC1CCCN(CC(=O)N2CCC(c3ncc4c(n3)CCNC4)CC2)C1 (centres undefined) | 25%
NC(=O)c1ccc(CN2CCCC(O)C2)cc1 (centres undefined) | -6.32%
CCOCC(=O)N1CCC2(CC1)COCCN2CCN(C)C | -3.33%
CC1(c2[nH]ncc2C(N)=O)CCN(c2ncccn2)CC1 | 26.3%
O=C(CN1CCCC1Cn1cncn1)NCCOc1cccc(F)c1 (centres undefined) | 20.1%
Cc1nc(CN2CCC3(CCN(c4ncc(F)cn4)C3)C2=O)cs1 (centres undefined) | -23.7%
CNC(=O)CCc1cc(C)nc(C2CCN(C(=O)CN(C)C)CC2)c1 | 4.9%
O=C(NCCC1CCN(CC(F)(F)F)CC1)C1CCCOC1 (centres undefined) | -10.3%
COc1cc(C(C)=O)ccc1OCC(=O)N(C)Cc1cnn(C)c1 | 40.9%
COc1ccc2c(c1)CCCN(C(=O)NCC1CCCO1)C2 (centres undefined) | 37.4%
